Measured values reported in PubChem BioAssay AID1159580 (chemical genetic matrix, 2015).
Several values for one entry are separate records, joined by “and”; a condition that tells them apart may be missing. Identical values can stand only once. The whole screen tested about 5,500 compounds, of which about 2,000 (36%) were called active. Not shown: some 18% with an inconclusive outcome. Rule as the data show it: active = normalized growth mostly below about 0.91 (no sharp cut-off); inconclusive = no clear call, values can overlap the other calls; inactive = mostly above about 0.92. This is one part of the list.

Test: chemical genetic growth profiling, strain panel (AID 1159580);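 also: tested at 20 µM; growth read once vehicle control cultures reached saturation at 30 °C; 1 = growth at the plate median or of vehicle wells; lower values mean less growth of the strain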
Settings: S. cerevisiae deletion strains, growth OD

Measured: normalized growth

CCOC(=O)c1ccc(N)cc1
inactive: locus YAL021C, strain ccr4, hits give low values 1.03 | locus YAL026C, strain drs2, hits give low values 1 | locus YAL030W, strain snc1, hits give low values 1.01 | locus YBL061C, strain skt5, hits give low values 0.999 | locus YBR009C, strain hhf1, hits give low values 0.98 | locus YBR021W, strain FUR4, hits give low values 0.998 | locus YBR023C, strain chs3, hits give low values 1.03 | locus YBR171W, strain sec66, hits give low values 1.03 | locus YBR229C, strain ROT2, hits give low values 0.999 | locus YBR231C, strain swc5, hits give low values 1 | locus YBR279W, strain paf1, hits give low values 1 | locus YCL011C, strain gbp2, hits give low values 0.987 | locus YCL016C, strain dcc1, hits give low values 1.01 | locus YCL029C, strain bik1, hits give low values 0.993 | locus YCL061C, strain MRC1, hits give low values 1.01 | locus YCL069W, strain vba3, hits give low values 0.993 | locus YCR088W, strain abp1, hits give low values 1.01 | locus YDL005C, strain med2, hits give low values 1.01 | locus YDL035C, strain GPR1, hits give low values 1.01 | locus YDL040C, strain nat1, hits give low values 1.01 | locus YDL074C, strain BRE1, hits give low values 0.994 | locus YDL101C, strain DUN1, hits give low values 0.993 | locus YDL185W, strain tfp1, hits give low values 0.994 | locus YDL192W, strain arf1, hits give low values 1.01 | locus YDR001C, strain nth1, hits give low values 0.999 | locus YDR069C, strain doa4, hits give low values 1.04 | locus YDR101C, strain arx1, hits give low values 1.01 | locus YDR137W, strain rgp1, hits give low values 1.01 | locus YDR150W, strain NUM1, hits give low values 0.993 | locus YDR159W, strain sac3, hits give low values 1 | locus YDR162C, strain NBP2, hits give low values 0.999 | locus YDR195W, strain ref2 1.09 | locus YDR297W, strain sur2, hits give low values 1.01 | locus YDR318W, strain mcm21, hits give low values 0.994 | locus YDR334W, strain swr1, hits give low values 1.02 | locus YDR335W, strain msn5, hits give low values 1.02 | locus YDR388W, hits give low values 0.989 | locus YDR392W, strain spt3, hits give low values 0.941 | locus YDR502C, strain sam2, hits give low values 0.987 | locus YEL003W, strain gim4, hits give low values 1.02 | locus YEL037C, strain rad23, hits give low values 1.01 | locus YEL061C, strain CIN8 (second series), hits give low values 1.04 | locus YEL061C, strain CIN8, hits give low values 1.01 | locus YER015W, strain faa2, hits give low values 1.01 | locus YER016W, strain bim1, hits give low values 0.972 | locus YER110C, hits give low values 0.995 | locus YER111C, strain swi4, hits give low values 1 | locus YER155C, strain BEM2 (second series), hits give low values 0.952 | locus YER155C, strain BEM2, hits give low values 1.01 | locus YER167W, strain BCK2, hits give low values 1 | locus YFR010W, strain ubp6, hits give low values 1.02 | locus YGL078C, strain dbp3, hits give low values 0.996 | locus YGL086W, strain mad1, hits give low values 0.993 | locus YGL167C, strain pmr1, hits give low values 1.03 | locus YGL173C, strain kem1, hits give low values 0.998 | locus YGL227W, strain vid30, hits give low values 1.02 | locus YGL240W, strain doc1, hits give low values 0.996 | locus YGL248W, strain PDE1, hits give low values 0.997 | locus YGL253W, strain hxk2, hits give low values 1.01 | locus YGR135W, strain pre9, hits give low values 0.99 | locus YGR252W, strain gcn5, hits give low values 0.959 | locus YHR013C, strain ard1, hits give low values 1.04 | locus YHR027C, strain rpn1, hits give low values 1.01 | locus YHR030C, strain SLT2, hits give low values 1.01 and 1.02 | locus YHR079C, strain IRE1 (second series), hits give low values 0.994 | locus YHR079C, strain IRE1, hits give low values 0.993 | locus YHR094C, strain hxt1, hits give low values 0.984 | locus YHR129C, strain ARP1, hits give low values 1 | locus YHR142W, strain chs7, hits give low values 0.963 | locus YHR200W, strain rpn10, hits give low values 0.989 | locus YIL066C, strain RNR3, hits give low values 1.02 | locus YIL073C, strain SPO22, hits give low values 0.943 | locus YIL125W, strain kgd1, hits give low values 0.991 | locus YIR030C, strain dcg1, hits give low values 0.997 | locus YJL092W, strain hpr5, hits give low values 1.02 | locus YJL095W, strain BCK1 (second series), hits give low values 1.01 | locus YJL095W, strain BCK1, hits give low values 0.995 and 0.999 | locus YJL115W, strain asf1, hits give low values 1.02 | locus YJL129C, strain trk1, hits give low values 1.04 | locus YJL134W, strain LCB3, hits give low values 1 | locus YJL154C, strain vps35, hits give low values 1.01 | locus YJL164C, strain tpk1, hits give low values 0.982 | locus YJL166W, strain qcr8, hits give low values 1.01 | locus YJL168C, strain set2, hits give low values 0.992 | locus YJL187C, strain SWE1 (second series), hits give low values 0.985 | locus YJR043C, strain POL32, hits give low values 1.02 | locus YJR066W, strain TOR1, hits give low values 0.966 | locus YKL009W, strain mrt4, hits give low values 0.976 | locus YKL068W, hits give low values 0.993 | locus YKL085W, strain MDH1 (second series), hits give low values 0.996 | locus YKL085W, strain MDH1, hits give low values 0.996 | locus YKL160W, strain elf1, hits give low values 1.02 | locus YKL190W, strain CNB1, hits give low values 0.988 | locus YKR001C, strain vps1, hits give low values 0.987 | locus YKR091W, strain srl3, hits give low values 1.01 | locus YLL001W, strain dnm1, hits give low values 1.01 | locus YLL026W, hits give low values 1.02 | locus YLL041C, strain sdh2, hits give low values 1.02 | locus YLR027C, strain aat2, hits give low values 1 | locus YLR039C, strain RIC1, hits give low values 1.01 | locus YLR058C, strain SHM2, hits give low values 0.999 | locus YLR102C, strain apc9, hits give low values 0.989 | locus YLR113W, strain HOG1, hits give low values 0.979 | locus YLR221C, strain rsa3, hits give low values 1.01 | locus YLR258W, strain gsy2, hits give low values 0.998 | locus YLR262C, strain YPT6 (second series), hits give low values 1.03 | locus YLR262C, strain YPT6, hits give low values 0.988 | locus YLR268W, strain sec22, hits give low values 0.991 | locus YLR320W, strain mms22, hits give low values 0.978 | locus YLR330W, strain CHS5, hits give low values 1.01 | locus YLR342W, strain FKS1 (second series), hits give low values 1.03 | locus YLR342W, strain FKS1, hits give low values 1 | locus YLR357W, strain rsc2, hits give low values 1.05 | locus YLR370C, strain arc18, hits give low values 1.01 | locus YLR371W, strain rom2, hits give low values 0.994 | locus YLR384C, strain iki3, hits give low values 1.02 | locus YLR418C, strain cdc73, hits give low values 0.988 | locus YML016C, strain PPZ1, hits give low values 1 | locus YML032C, strain rad52, hits give low values 0.995 | locus YML120C, strain ndi1, hits give low values 1.02 | locus YML124C, strain tub3, hits give low values 0.992 | locus YMR058W, strain fet3, hits give low values 1.03 | locus YMR078C, strain ctf18, hits give low values 0.998 | locus YMR125W, strain sto1, hits give low values 1.01 | locus YMR129W, hits give low values 1.01 | locus YMR205C, strain PFK2, hits give low values 1.01 | locus YMR223W, strain ubp8, hits give low values 0.997 | locus YMR231W, strain pep5, hits give low values 1.01 | locus YMR263W, strain SAP30, hits give low values 1 | locus YMR307W, strain GAS1, hits give low values 1.09 | locus YNL067W, strain RPL9B, hits give low values 0.975 | locus YNL071W, strain lat1, hits give low values 0.983 | locus YNL183C, strain NPR1, hits give low values 0.949 | locus YNL209W, strain ssb2, hits give low values 0.993 | locus YNL233W, strain BNI4, hits give low values 1.01 | locus YNL248C, strain rpa49, hits give low values 1 | locus YNL250W, strain rad50, hits give low values 0.983 | locus YNL271C, strain bni1, hits give low values 0.993 | locus YNL298W, strain CLA4, hits give low values 1.01 | locus YNL307C, strain MCK1, hits give low values 0.986 | locus YNL322C, strain KRE1 (second series), hits give low values 1.01 | locus YNR049C, strain mso1, hits give low values 1.02 | locus YNR052C, strain pop2, hits give low values 0.987 | locus YOL006C, strain TOP1, hits give low values 1.03 | locus YOL012C, strain htz1 0.986 | locus YOL147C, strain pex11, hits give low values 0.993 | locus YOR001W, strain rrp6, hits give low values 1.02 | locus YOR061W, strain CKA2, hits give low values 0.996 | locus YOR069W, strain VPS5, hits give low values 0.998 | locus YOR070C, strain gyp1, hits give low values 0.989 | locus YOR080W, strain dia2, hits give low values 1.03 | locus YOR083W, strain WHI5, hits give low values 1.01 | locus YOR106W, strain vam3, hits give low values 1.02 | locus YOR136W, strain idh2, hits give low values 0.98 | locus YOR144C, strain elg1, hits give low values 0.997 | locus YOR184W, strain ser1, hits give low values 0.991 | locus YOR231W, strain MKK1, hits give low values 0.989 | locus YOR265W, strain rbl2, hits give low values 1.01 | locus YOR270C, strain vph1, hits give low values 0.973 | locus YOR290C, strain snf2, hits give low values 0.988 | locus YOR316C, strain cot1, hits give low values 0.989 | locus YPL051W, strain arl3, hits give low values 1.02 | locus YPL055C, strain LGE1, hits give low values 1 | locus YPL078C, strain atp4, hits give low values 1.03 | locus YPL106C, strain sse1, hits give low values 0.946 | locus YPL240C, strain hsp82, hits give low values 1.02 | locus YPL241C, strain CIN2, hits give low values 1 | locus YPL256C, strain CLN2, hits give low values 0.983 | locus YPR119W, strain clb2, hits give low values 0.99 | locus YPR141C, strain kar3, hits give low values 0.999 | locus YPR163C, strain tif3, hits give low values 1 | locus YPR167C, strain met16, hits give low values 0.996 | strain wtn01, hits give low values 0.997
